From the supplement of paper PMC6555819

Columns and labels:
Test in all cases: PBM binding z-score (relative to random genomic background probes); higher = stronger binding; sequences stand for … in GC…GCGATTGACAGCGTAGAATGAAGG
[1] = test system: RARb homodimer (NR concentration 270 nM)
In short: (§1)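 Antibodies against each partner of ligand-free nuclear receptor dimers (one per run) detected binding on custom Agilent 4×180K protein-binding microarrays after 1 h incubation. The double-stranded probes had 34-nt variable regions carrying direct-repeat seeds, single-nucleotide variants, half-site ablations and random human genomic background sequences. Binding z-scores, from regression-normalized fluorescence, use the random background probes as reference.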

[2] = test system: RARg:RXRa (NR concentration 270 nM, RXRa partner concentration 90 nM)
In short: as §1

[3] = test system: RARg homodimer (NR concentration 270 nM)
In short: as §1

[4] = test system: RXRa DBDmut IVT, anti-RXR (DBD mutation: RXRa K156A/R161A, NR concentration 90 nM)
In short: as §1

[5] = test system: RXRa homodimer (NR concentration 180 nM)
In short: as §1

[6] = test system: THRa:RXRa (NR concentration 90 nM, RXRa partner concentration 90 nM)
In short: as §1

[7] = test system: THRa homodimer (NR concentration 90 nM)
In short: as §1

[8] = test system: VDR:RXRa (NR concentration 270 nM, RXRa partner concentration 90 nM)
In short: as §1

[9] = test system: VDR homodimer (NR concentration 270 nM)
In short: as §1

Sequence | PBM binding z-score [1] | PBM binding z-score [2] | PBM binding z-score [3] | PBM binding z-score [4] | PBM binding z-score [5] | PBM binding z-score [6] | PBM binding z-score [7] | PBM binding z-score [8] | PBM binding z-score [9]
TCTATTAGTTGAAGTGCAACCGACGAGTCCGTTT | 0.42 | 0.379 | 0.172 | 1.58 | 0.754 | 0.107 | 0.145 | 1.22 | 1.83
TCGAGTAGGTTAGTCGGGCCATTCAGCCAACATA | -0.0179 | -0.285 | -0.251 | -0.153 | -0.135 | 0.516 | -0.252 | 0.761 | -0.149
TCTATTAGTAGATTAGGGCAACCGAAACAGCGGA | 0.21 | 0.245 | 0.496 | 0.901 | 0.284 | 0.399 | -0.319 | 0.247 | -0.419
AGAATGAGGTTACCTAAGATCAGGGAAACGCTTG | 0.84 | 2.05 | 1.65 | 0.932 | 2.66 | 3.93 | 1.05 | 1.47 | 0.305
TCTGCTAGGTCAACGATGGTAAGCTAATCTGCTA | 2.66 | 3.8 | 4.83 | 0.819 | 2.4 | 2.62 | 0.291 | 1.82 | -0.612
ATCGAAAGGTCGAAGTTGAGTATACCCACCCGAA | 2.55 | 4.07 | 3.83 | 1.9 | 4.79 | 2.01 | -0.00538 | 3.08 | 1.02
CCTACTGGGACAAGGTCATTGATCAGTCAAAGCA | 3.22 | 4 | 3.34 | 1.7 | 3.71 | 3.47 | 2.27 | 3.48 | 3.29
CCTAGCAGGCCAATCTGGGTCATTCAAGGCTTGA | 2.03 | 0.777 | 0.991 | 0.224 | 0.619 | 3.73 | 0.0402 | 1.06 | 0.585
ATATGTAGGTTACATCCCGGTCATTCAGGCTATG | 2.44 | 2.92 | 1.76 | 0.814 | 1.44 | 2.18 | 1.44 | 1.79 | 1.12
TTACCAAGGTGAGCTGAGGTCGTGGATCCAACTC | 1.97 | 1.47 | 0.791 | -0.207 | 1.82 | 4.83 | 2.55 | 3.37 | 0.927
AGTCAAAGTTCACTAGGGAACGTAAGATTCAGCT | 3.65 | 4.75 | 5.65 | 4.23 | 3.67 | 2.05 | -0.852 | 3.85 | 3.23
TAGCCTAGGTCATGCTGGCCAGTATAGTGTCGGC | 3.02 | 3.72 | 4.32 | 0.579 | 2.71 | 3.03 | 0.898 | 2.04 | -0.0948
AGTGAAAGTTCATCTAGGTAACGTAAGATATGCT | 3.66 | 5.08 | 5.81 | 4.66 | 4.44 | 3 | 0.263 | 4.97 | 5.43
CCAGACAGGTGAAAGGTAACTAAGTCTGGTACGC | 0.728 | 1.08 | 0.582 | -0.0522 | 1.99 | 0.784 | -0.203 | 0.397 | -0.529
CCTAGCAGGCCCGGGTCACTCAAGCATTTCGCTT | 2.02 | 1.96 | 1.46 | -0.519 | 2.43 | 2.71 | 1.3 | 1.43 | 0.294
CCTCGCAGGCCAATCTGGGTCACTCAAGGCTTGA | 2.37 | 1.18 | 1.63 | 0.29 | 0.763 | 3.93 | 0.712 | 0.596 | 0.14
ATCTCTAGGTAAGACTCAGTTCAGTGGAGAACGC | 0.868 | 0.285 | 0.403 | 0.304 | 0.0842 | 0.884 | 0.583 | 0.529 | 1.57
CCTTACGTGTCACTCCAGGTTATAGCATCGGAGT | 1.36 | 0.925 | 1.27 | 1.09 | 0.845 | 3.43 | 1.14 | 1.33 | 1.24
CCTACTGGGCCATCGGGTCATTGATATCAACGTT | 2.25 | 2.25 | 1.72 | -0.759 | 1.89 | 2.86 | 1.94 | 2.27 | 1.68
AGAATGAGGTTATTAAGATCAGGGGATTGCGGTC | 0.919 | 1.03 | 0.573 | 1.97 | 1.49 | 2 | 0.811 | 2.36 | 1.35
AGAACGAGGGCAGGCTGAGTTGATAGCAGAGTAG | 0.683 | 0.569 | 1.17 | 0.639 | 0.342 | 0.523 | -0.552 | 0.431 | 0.453
CCTATTAGTTGACCATAGGGGCAACCGAAGCTCG | 1.3 | 0.669 | 0.729 | 0.6 | 0.362 | 0.842 | 0.596 | 0.497 | 0.581
CCGACTGGGACATAAGGTTACCATAAGCCAGCCC | 1.42 | 0.813 | 0.738 | -0.237 | 1.01 | 2.26 | 1.7 | 0.181 | -0.0177
TCAAATAGGTAAAGGTGAAAGTCGAACGATATGA | 1.73 | 1.78 | 1.49 | 1.55 | 2.33 | 1.32 | -0.328 | 1.17 | 0.351
GCTTACGGATCAAAGGTTATAGCATGAATAGAAT | 0.947 | 1.91 | 0.963 | 0.513 | 3.71 | 1.64 | -0.516 | 1.52 | -0.0828
CCAACGAGGGCATGAGTTGATAGCAAATGCCGAT | 0.406 | 0.887 | 1.35 | 2.04 | 0.929 | 1.01 | -0.114 | 1.09 | 1.2
